# Source: PubChem BioAssay (Broad Institute)
# AI-2 QS mod: Vibrio harveyi AI-2 quorum sensing modulators, primary screen, JMH597 strain, luminescence/OD600 ratio. activity change, % at 7.5 µM. AID 2094, 2009. Vibrio harveyi JMH597 AI-2 luminescence/OD600 ratio, 9 h; hits give low values; strain lacks LuxN and CqsS sensors; 0 = neutral-control median. 0.4% of 300,000 active; in the data active means activity change below about -75%, passing the limit was not always enough;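 further: luminescence divided by OD600 gain over 9 h not by final OD600 alone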
# SUMO Mot1 rescue: yeast Mot1-301 growth rescue at high temperature, primary screen, SUMOylation pathway inhibitor project, S. cerevisiae, ATP luminescence, 38.5C | S. cerevisiae Mot1-301 growth rescue; percent above DMSO median, 100 means doubled | growth rescue, % at 18.8 µM | 1% of 320,000 active | AID 2716, 2010;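 active means every valid replicate shows activation above 250% relative to neutral control wells; inactive means the rest, any valid replicate at or below 250%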;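 further: OY570 slx delta 5 strain wells were the positive control but not used for scaling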
# HIF activator: HIF pathway transcriptional activators, primary screen, cell-based, U2OS HRE-luciferase, luminescence; U2OS HRE-luciferase reporter; normalized: DMSO 0%, desferrioxamine 100%; activation, % at 7.5 µM (by protocol); 0.32% of 300,000 active;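 active means mean activation of at least 10% of the iron chelator positive control signal, with at least half of replicates also reaching 10%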
# ALR inh: inhibitors of human ALR sulfhydryl oxidase, primary screen, biochemical, H2O2 detection, HRP-luminol luminescence, single point | 3.8% of 290,000 active | purified ALR, DTT oxidation | inhibition, % (no concentration beside the values) | FAD-linked sulfhydryl oxidase ALR (Homo sapiens), P55789;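 active means mean replicate inhibition above about 79%, with every replicate also reaching it, limit read from the data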
# Target sequence (P55789 whole entry, looked up): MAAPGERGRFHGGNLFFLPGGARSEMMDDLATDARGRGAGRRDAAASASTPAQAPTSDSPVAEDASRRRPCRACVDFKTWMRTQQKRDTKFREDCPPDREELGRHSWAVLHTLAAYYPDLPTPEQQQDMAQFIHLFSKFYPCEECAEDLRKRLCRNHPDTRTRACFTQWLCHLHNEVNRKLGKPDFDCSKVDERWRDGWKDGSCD
# Numbers without * were called inactive; . = not tested or not shown. An excerpt weighted towards active compounds, which were near 4.8% of everything screened.
SMILES,AI-2 QS mod,SUMO Mot1 rescue,HIF activator,ALR inh
CC/C=C(\NC(C)=O)c1ccccc1,.,-11,.,-11
O=C(CCN1C(=O)/C(=C/c2ccccc2Cl)SC1=S)NC1CCCC1,26,2,0,-4
C/C(=N/NC(=O)c1sc(NS(=O)(=O)c2ccc(C)cc2)nc1C)c1sc(N)nc1C,17,274,0,99*
Clc1nnc(N2CCCCC2)c2ccccc12,8,194,0,98*
CCc1ccccc1NC(=S)NN,-3,-15,2,54
Clc1ccc(NCc2ccsc2)cc1,25,408*,-7,68
O=C(O)C1Nc2c(cccc2C(F)(F)F)C2C=CCC12 (stereo unspecified),26,68,-1,-29
COc1ccc(F)c(CN2CCC(n3nccc3NC(=O)CCCc3ccccc3)CC2)c1,-95*,-9,0,-5
O=C(CCN1CCc2ccccc2C(c2ccccc2)C1)c1ccc2c(c1)OCCO2 (stereo unspecified),31,25,0,97*
Cc1c(C)c2ccc(OCC(=O)N[C@@H](Cc3ccccc3)C(=O)O)cc2oc1=O,15,-26,0,11
O=C(Nc1cccc(OCC(=O)N2CCOCC2)c1)c1ccc(C(F)(F)F)cc1,14,-10,0,-2
COc1ccc(Cl)cc1NC(=O)C(C)OC(=O)C1=NNC(=O)CC1 (stereo unspecified),.,-6,.,-2
Cn1c(-c2ccccc2)cnc1SCC(=O)N1CCCc2ccccc21,-2,4,1,7
Cc1ccc(C)c(NC(=O)c2ccccc2C(=O)c2ccccc2)c1,22,715*,0,-5
Cn1c(=O)c2c(nc(NCCNC(=O)c3ccco3)n2Cc2ccccc2)n(C)c1=O,28,-6,0,.
COc1ccccc1NC(=O)CSC1=NC(=O)C(NC(C)=O)C(=O)N1 (stereo unspecified),16,-1,0,.
Cc1cccc(Oc2ccc(NC(=O)c3ccccc3C(=O)O)cc2)c1,11,116,0,98*
COc1ccc(C)cc1S(=O)(=O)N1CCCC(C(=O)N2CCN(c3ccccc3F)CC2)C1 (stereo unspecified),13,-9,0,-9
COc1ccc(S(=O)(=O)N(C)C[C@H]2Oc3c(NC(=O)NC(C)C)cccc3C(=O)N([C@H](C)CO)C[C@@H]2C)cc1,.,0,.,.
C/C(=N\Nc1ccc2nncn2n1)c1cccs1,36,34,1,26
COc1cc(/C=C/C(=O)c2ccc3c(c2)OCCO3)cc(Br)c1OCC(=O)N(C)C,21,0,25*,.
Cc1nn(C)c(C)c1CN(C(=O)C1CCC(=O)N(C2CCCCCC2)C1)C(C)C (stereo unspecified),33,12,2,-3
C[C@@H](C(=O)Nc1nccs1)N1C(=O)C2CC=CCC2C1=O (stereo partly specified),.,4,.,-5
COc1ccc(C(=O)N/N=C/c2cccc3cccnc23)cc1,34,.,12*,0
O=C(NCCN1CCC(Cc2ccccc2)CC1)C1CCCN(S(=O)(=O)c2cnc[nH]2)C1 (stereo unspecified),13,-6,.,-44
SMILES,AI-2 QS mod,SUMO Mot1 rescue,HIF activator,ALR inh
Cc1ccccc1CSCC(=O)Nc1c(C)n(C)n(-c2ccccc2)c1=O,15,.,0,98*
O=[N+]([O-])c1cccc(CN2CCN(c3cccc4[nH]ccc34)CC2)c1,8,13,0,99*
O=C(CSc1nc2ccccc2s1)Nc1ccc2c(c1)oc1ccccc12,-1,-3,1,-5
Cc1ccc2nc(-c3ccc(Br)o3)oc(=O)c2c1,22,-1,-1,89*
CC(=O)Nc1cccc(-c2csc(Nc3ccc(Cl)cn3)n2)c1,25,15,2,98*
O=C(C1=C(O)/C(=C/c2ccc(O)cc2)CCC1)C(F)(F)F,31,-5,.,99*
Cc1ccc(-c2nnn(CC(=O)N(CC3CCCO3)C(C(=O)NC(C)(C)C)c3ccc(F)cc3)n2)o1 (stereo unspecified),19,0,0,99*
Cc1cc(N2CCOCC2)nc2ccc(NC(=S)N3CCN(c4ccccc4)CC3)cc12,20,340*,1,6
COCC1CCN(C(=O)c2cc(COc3ccc(-n4cncn4)cc3)on2)C1 (stereo unspecified),34,3,1,-2
Cc1ccc(SC2CC(=O)N(c3ccc4c(c3)OCCO4)C2=O)cc1 (stereo unspecified),10,-24,-1,98*
CCOc1ccc(N2C(=O)CSC2c2ccncc2)cc1 (stereo unspecified),7,0,0,100*
COc1ccc(C(=O)CSc2cc(C)nc3nc(C)nn23)cc1OC,21,-20,2,98*
